In PubChem BioAssay (NCI):
The panel holds about 83,000 compounds, 20% with a hit somewhere; the sample as a whole holds those more often.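 Values shown are percent growth following 48 h exposure of cells in 96-well plates to a single concentration of compound; below 10 was considered active.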 Values without a mark were called inactive. The source made the active and inactive calls.

What was measured:
Assay in all cases: NCI-60 one-dose screen, 48 h (100 = growth as untreated, 0 = no growth, -100 = all killed)
Conditions in all cases: 10 µM unless noted
NCI-H23 lung = system: NCI-H23 lung
NCI-H226 lung = system: NCI-H226 lung
NCI-H322M lung = system: NCI-H322M lung
HOP-62 NSCLC = system: HOP-62 NSCLC
NCI-H460 lung = system: NCI-H460 lung
HOP-92 NSCLC = system: HOP-92 NSCLC
NCI-H522 lung = system: NCI-H522 lung
A549/ATCC NSCLC = system: A549/ATCC NSCLC
786-0 renal = system: 786-0 renal
COLO 205 colon = system: COLO 205 colon

Compound | growth (NCI-H23 lung) | growth (NCI-H226 lung) | growth (NCI-H322M lung) | growth (HOP-62 NSCLC) | growth (NCI-H460 lung) | growth (HOP-92 NSCLC) | growth (NCI-H522 lung) | growth (A549/ATCC NSCLC) | growth (786-0 renal) | growth (COLO 205 colon)
CCC(C)C1CCC(O)CC1 (stereo not given) | 96.3% | 101% | 100% | 110% | 108% | 102% | 101% | 103% | 100% | 112%
Cc1ccc(S(N)(=O)=O)cc1Cl | 111% | 105% | 121% | 110% | 113% | 101% | 98.6% | 92.9% | 100% | 104%
CC(C)NC(=O)OCc1c(COC(=O)NC(C)C)c(-c2ccc(Cl)cc2)n2c1CCC2 | 36.5% | 63% | 62.8% | 46.4% | 24.6% | 26.2% | 51.2% | 66.5% | 36.4% | 57.2%
O=C(OCC1CCCO1)c1ccc([N+](=O)[O-])cc1 (stereo not given) | 105% | 92.5% | 100% | 92.6% | 95.5% | 91.8% | 94.2% | 90.9% | 91% | 103%
CC1CCC(C)(C)c2ccccc21 (stereo not given) | 97.2% | 90% | 98.9% | 99.9% | 109% | 116% | 93.6% | 98.2% | 101% | 104%
CCCC(OC(C)=O)c1ccc2c(c1)OCO2 (stereo not given) | 97.7% | 99.4% | 97.8% | 98.7% | 106% | 104% | 103% | 104% | 100% | 107%
CCOC(=O)C1(N)CCCCC1 | 96.8% | 98.6% | 107% | 102% | 112% | 102% | 96.8% | 100% | 101% | 110%
O=C(O)Cc1cccc2ccccc12 | 121% | 117% | 105% | 106% | 109% | 103% | 95.7% | 99.8% | 111% | 113%
CCOC(=O)c1ccc(NC(=O)Nc2nccs2)cc1 | 19.4% | 19.9% | 41.3% | 20.6% | -44.2% (active) | -7.86% (active) | -43.5% (active) | 10.6% | -7.93% (active) | -82.9% (active)
OCCc1ccc(Cl)cc1 | 104% | 99.9% | 101% | 95.9% | 109% | 105% | 89.8% | 88.8% | 95.6% | 109%
CC1(C)CC(=O)C=C(N)C1 | 88.1% | 103% | 106% | 103% | 121% | 109% | 89.6% | 94.8% | 106% | 134%
CC(=O)C[n+]1ccc(C)cc1Sc1ccccc1C | 91% | 107% | 102% | 99.1% | 104% | 94.9% | 98.1% | 112% | 93.5% | 116%
O=C(NCc1ccco1)Nc1cccc2c(NC(=O)NCc3ccco3)cccc12 | 75.5% [100 µM] | 112% [100 µM] | 120% [100 µM] | 104% [100 µM] | 111% [100 µM] | 124% [100 µM] | 36.5% [100 µM] | 108% [100 µM] | 104% [100 µM] | 71.4% [100 µM]
CCN(Cc1ccc(Cl)c(Cl)c1)c1ccc2nc(N)nc(N)c2c1C | -76.6% (active) | -62.2% (active) | -94.3% (active) | -74.2% (active) | -95.8% (active) | -90.9% (active) | -64.7% (active) | -55.9% (active) | -89.5% (active) | -96.1% (active)
CCOC(=N)CC(=O)Nc1cccc(C)c1Cl | 100% | 84.5% | 99.6% | 102% | 105% | 89.1% | 110% | 106% | 106% | 100%
CN1CCCN(C(c2ccccc2)c2ccc(Cl)cc2)CC1 (stereo not given) | 91.4% | 93.9% | 100% | 94.2% | 93% | 60.4% | 103% | 107% | 73.3% | 103%
N#CC1(O)CCCCC1 | 114% | 100% | 97.8% | 95.2% | 107% | 96.5% | 88.6% | 92.1% | 105% | 109%
NC(=S)c1c(N)n(C2OC(CO)C(O)C2O)c2ncnc(N)c12 (stereo not given) | -0.783% (active) | 14% | -25.8% (active) | 3.76% (active) | -0.26% (active) | -21.5% (active) | -53.5% (active) | 5.46% (active) | -0.846% (active) | -50.9% (active)
COC1OC(CO)C(OC)C(O)C1O (stereo not given) | 105% | 102% | 99.9% | 102% | 97.4% | 111% | 113% | 103% | 101% | 113%
O=C(O)Cc1ccc(Cl)cc1 | 114% | 96% | 108% | 86.9% | 107% | 38.8% | 101% | 120% | 93.7% | 107%
O=CNCCc1ccccc1 | 102% | 98.9% | 106% | 90.8% | 111% | 88.5% | 104% | 96.8% | 102% | 103%
COc1ccc(C2CC(c3ccccc3)=Nc3ccccc3S2)cc1 (stereo not given) | 98% | 98.2% | 90.3% | 98.7% | 105% | 87.1% | 77.6% | 111% | 98.2% | 97.1%
Cc1[nH]n(-c2ccccc2)c(=O)c1C=NC(=S)C(N)=S | 98.1% | 99.7% | 110% | 104% | 107% | 84% | 86.2% | 93.6% | 104% | 106%
CCNc1ccc2ccccc2c1N=Nc1ccc(N=Nc2ccccc2)cc1 | 99.4% | 83.6% | 101% | 102% | 84.7% | 98.1% | 90.2% | 102% | 108% | 100%
CC(c1ccccc1)N1C(=O)CSC1=S (stereo not given) | 51.2% | 83.2% | 74.9% | 59.2% | 0.475% (active) | 47.5% | -14.2% (active) | 78.8% | 21.2% | 1.28% (active)
CC1CN(CCO)CC(C)O1 (stereo not given) | 106% | 95.2% | 102% | 99.3% | 110% | 103% | 108% | 100% | 104% | 117%
Cc1cc(Cc2ccccc2)c(O)c(Cc2ccccc2)c1 | 82.5% | 85.9% | 97.3% | 85.5% | 99.4% | 90% | 78% | 76.5% | 86.6% | 106%
O=c1[nH]c(=O)c2cc(Cl)cc(Cl)c2[nH]1 | 101% | 96.8% | 94.8% | 113% | 112% | 104% | 99.7% | 108% | 101% | 117%
C=CCC(O)C=C (stereo not given) | 101% | 103% | 91.7% | 109% | 107% | 109% | 108% | 99.4% | 97.5% | 106%
O=[N+]([O-])c1ccc2[nH]c(=S)n(/C=C(/c3ccc(Cl)cc3Cl)S(=O)(=O)Cc3ccc(Cl)cc3Cl)c2c1 | 96.2% | 106% | 100% | 90.3% | 108% | 112% | 88.6% | 83.3% | 94.6% | 99%
